# Measured values taken from the supplement of paper PMC11732987, “Enantioselective OTUD7B fragment discovery through chemoproteomics screening and high-throughput optimisation” (Communications Chemistry, 2025).
# A number with no mark means an inactive call.
# Key:
# Assay in all cases: log2 ratio of Biotin-Ahx-Ub-VS probe labelling (fragment/DMSO); higher = less target engagement (more negative = stronger competition), active = hit call of the paper (q ≤ 0.05, log2 ratio ≤ -1)
# Conditions in all cases: compound concentration: 200 uM; treatment time: 3 h
# [1] = molecular target: UniProt O00507
# Chain of UniProt O00507 (O00507 whole entry, the tested form may be a part): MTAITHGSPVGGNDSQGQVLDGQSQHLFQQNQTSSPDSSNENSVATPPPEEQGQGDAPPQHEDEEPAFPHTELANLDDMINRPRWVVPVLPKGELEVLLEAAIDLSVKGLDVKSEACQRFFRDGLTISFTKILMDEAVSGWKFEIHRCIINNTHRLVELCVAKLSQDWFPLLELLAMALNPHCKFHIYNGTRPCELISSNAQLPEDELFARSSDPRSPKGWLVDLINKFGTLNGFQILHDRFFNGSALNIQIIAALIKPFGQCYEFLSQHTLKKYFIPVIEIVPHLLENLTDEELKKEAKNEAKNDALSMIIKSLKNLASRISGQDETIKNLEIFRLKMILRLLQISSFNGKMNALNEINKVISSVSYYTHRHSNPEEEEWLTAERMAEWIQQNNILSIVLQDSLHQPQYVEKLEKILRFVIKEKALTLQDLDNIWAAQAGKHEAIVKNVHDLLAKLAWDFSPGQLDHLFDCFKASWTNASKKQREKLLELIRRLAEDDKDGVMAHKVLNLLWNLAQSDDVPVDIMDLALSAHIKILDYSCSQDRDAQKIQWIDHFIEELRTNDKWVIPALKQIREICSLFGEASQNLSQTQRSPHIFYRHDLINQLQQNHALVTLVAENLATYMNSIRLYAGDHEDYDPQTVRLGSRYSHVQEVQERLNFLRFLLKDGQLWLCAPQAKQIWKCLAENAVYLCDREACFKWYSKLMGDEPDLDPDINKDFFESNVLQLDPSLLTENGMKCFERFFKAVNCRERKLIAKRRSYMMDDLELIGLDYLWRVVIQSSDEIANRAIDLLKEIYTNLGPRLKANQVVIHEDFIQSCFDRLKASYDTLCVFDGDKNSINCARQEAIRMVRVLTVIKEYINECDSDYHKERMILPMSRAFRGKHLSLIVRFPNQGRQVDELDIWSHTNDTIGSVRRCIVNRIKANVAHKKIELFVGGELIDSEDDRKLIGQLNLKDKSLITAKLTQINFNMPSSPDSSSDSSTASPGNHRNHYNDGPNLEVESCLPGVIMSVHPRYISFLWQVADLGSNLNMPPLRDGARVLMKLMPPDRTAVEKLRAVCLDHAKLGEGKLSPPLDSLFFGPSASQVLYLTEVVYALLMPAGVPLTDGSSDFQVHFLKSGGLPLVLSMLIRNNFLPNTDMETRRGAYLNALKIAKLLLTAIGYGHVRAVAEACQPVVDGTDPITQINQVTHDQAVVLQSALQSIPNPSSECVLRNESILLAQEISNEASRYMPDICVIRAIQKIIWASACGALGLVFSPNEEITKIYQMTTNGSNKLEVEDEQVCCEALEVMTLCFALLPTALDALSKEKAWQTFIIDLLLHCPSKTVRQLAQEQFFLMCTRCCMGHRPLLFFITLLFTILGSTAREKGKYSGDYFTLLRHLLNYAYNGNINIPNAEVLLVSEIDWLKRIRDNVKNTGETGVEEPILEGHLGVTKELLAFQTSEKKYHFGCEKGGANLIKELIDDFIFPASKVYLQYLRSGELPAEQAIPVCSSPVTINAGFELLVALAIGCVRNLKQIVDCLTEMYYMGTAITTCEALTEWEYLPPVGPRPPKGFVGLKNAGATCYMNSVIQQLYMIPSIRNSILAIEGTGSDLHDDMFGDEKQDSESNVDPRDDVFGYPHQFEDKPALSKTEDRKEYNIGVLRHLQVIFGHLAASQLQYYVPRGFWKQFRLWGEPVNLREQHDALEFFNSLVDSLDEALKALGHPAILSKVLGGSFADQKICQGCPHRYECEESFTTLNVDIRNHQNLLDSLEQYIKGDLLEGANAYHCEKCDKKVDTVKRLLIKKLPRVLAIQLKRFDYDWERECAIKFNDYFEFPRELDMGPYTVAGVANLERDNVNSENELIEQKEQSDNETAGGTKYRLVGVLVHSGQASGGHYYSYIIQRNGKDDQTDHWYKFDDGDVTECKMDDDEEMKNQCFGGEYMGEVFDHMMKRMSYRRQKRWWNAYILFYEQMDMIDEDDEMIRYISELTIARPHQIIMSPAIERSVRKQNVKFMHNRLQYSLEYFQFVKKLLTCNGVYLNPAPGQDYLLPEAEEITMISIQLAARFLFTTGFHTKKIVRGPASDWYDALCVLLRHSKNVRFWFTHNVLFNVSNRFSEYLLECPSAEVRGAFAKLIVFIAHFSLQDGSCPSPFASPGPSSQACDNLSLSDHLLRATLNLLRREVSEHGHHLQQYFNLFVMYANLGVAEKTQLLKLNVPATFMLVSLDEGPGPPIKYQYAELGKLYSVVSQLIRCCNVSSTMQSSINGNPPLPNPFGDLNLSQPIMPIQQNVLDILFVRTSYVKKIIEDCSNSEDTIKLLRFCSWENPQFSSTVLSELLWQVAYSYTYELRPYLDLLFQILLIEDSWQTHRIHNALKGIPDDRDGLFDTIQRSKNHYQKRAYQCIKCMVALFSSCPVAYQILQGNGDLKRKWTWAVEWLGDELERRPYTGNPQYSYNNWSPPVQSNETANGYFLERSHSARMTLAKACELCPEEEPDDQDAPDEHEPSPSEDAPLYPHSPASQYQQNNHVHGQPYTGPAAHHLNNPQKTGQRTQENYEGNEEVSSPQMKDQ
# Outline: (§1)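 Triplicate samples of HEK293T lysate, 495 µg each, received fragment at 200 µM or vehicle for 3 h, followed by Biotin-Ahx-Ub-VS (0.5 µM final) for 1 h. After NeutrAvidin enrichment of labelled DUBs and LysC/trypsin digestion, peptides were run by diaPASEF LC-MS/MS. The values are average log2 fragment/vehicle ratios from global-median-normalised Spectronaut label-free quantities, tested by unpaired t-test on proteins having ≥2 unique peptides.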
# [2] = molecular target: UniProt P51784
# Chain of UniProt P51784 (P51784 whole entry): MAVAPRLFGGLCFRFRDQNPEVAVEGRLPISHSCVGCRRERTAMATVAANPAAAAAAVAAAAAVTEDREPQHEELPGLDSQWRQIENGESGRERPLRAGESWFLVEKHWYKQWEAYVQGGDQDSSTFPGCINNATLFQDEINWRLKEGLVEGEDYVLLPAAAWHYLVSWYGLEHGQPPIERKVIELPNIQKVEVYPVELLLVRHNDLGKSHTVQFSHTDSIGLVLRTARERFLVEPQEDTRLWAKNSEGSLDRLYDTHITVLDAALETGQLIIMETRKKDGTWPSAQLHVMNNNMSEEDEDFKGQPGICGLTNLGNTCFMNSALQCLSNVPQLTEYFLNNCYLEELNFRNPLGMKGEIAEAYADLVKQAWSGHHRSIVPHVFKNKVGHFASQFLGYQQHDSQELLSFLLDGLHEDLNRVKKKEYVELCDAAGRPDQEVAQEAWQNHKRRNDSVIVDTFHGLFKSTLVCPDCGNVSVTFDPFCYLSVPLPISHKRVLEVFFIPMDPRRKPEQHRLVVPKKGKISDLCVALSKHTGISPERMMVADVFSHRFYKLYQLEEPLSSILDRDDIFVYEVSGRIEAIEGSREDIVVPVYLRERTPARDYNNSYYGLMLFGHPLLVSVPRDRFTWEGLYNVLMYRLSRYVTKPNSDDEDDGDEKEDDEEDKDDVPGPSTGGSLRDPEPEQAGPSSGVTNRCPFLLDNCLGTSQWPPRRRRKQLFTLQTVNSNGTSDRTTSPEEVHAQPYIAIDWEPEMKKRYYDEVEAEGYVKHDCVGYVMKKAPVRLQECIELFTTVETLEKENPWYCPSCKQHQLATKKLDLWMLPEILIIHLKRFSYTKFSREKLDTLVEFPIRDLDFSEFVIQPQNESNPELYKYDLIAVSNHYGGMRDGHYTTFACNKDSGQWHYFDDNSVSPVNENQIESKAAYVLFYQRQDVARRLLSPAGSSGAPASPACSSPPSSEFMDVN
# Outline: as §1
# [3] = molecular target: T1, UniProt Q5T2D3
# T1 sequence (whole entry): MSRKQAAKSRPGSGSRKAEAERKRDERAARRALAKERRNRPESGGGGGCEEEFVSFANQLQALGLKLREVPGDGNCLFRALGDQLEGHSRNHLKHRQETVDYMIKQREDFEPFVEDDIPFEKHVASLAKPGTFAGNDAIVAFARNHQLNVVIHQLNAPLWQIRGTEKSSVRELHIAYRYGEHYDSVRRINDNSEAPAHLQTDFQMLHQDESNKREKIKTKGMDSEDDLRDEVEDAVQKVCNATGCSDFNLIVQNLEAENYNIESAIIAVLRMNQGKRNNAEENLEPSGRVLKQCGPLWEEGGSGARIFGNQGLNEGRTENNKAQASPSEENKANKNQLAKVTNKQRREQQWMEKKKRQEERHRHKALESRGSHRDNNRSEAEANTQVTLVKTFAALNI
# Outline: as §1
# [4] = molecular target: T2, UniProt Q8TE49
# T2 sequence (whole entry): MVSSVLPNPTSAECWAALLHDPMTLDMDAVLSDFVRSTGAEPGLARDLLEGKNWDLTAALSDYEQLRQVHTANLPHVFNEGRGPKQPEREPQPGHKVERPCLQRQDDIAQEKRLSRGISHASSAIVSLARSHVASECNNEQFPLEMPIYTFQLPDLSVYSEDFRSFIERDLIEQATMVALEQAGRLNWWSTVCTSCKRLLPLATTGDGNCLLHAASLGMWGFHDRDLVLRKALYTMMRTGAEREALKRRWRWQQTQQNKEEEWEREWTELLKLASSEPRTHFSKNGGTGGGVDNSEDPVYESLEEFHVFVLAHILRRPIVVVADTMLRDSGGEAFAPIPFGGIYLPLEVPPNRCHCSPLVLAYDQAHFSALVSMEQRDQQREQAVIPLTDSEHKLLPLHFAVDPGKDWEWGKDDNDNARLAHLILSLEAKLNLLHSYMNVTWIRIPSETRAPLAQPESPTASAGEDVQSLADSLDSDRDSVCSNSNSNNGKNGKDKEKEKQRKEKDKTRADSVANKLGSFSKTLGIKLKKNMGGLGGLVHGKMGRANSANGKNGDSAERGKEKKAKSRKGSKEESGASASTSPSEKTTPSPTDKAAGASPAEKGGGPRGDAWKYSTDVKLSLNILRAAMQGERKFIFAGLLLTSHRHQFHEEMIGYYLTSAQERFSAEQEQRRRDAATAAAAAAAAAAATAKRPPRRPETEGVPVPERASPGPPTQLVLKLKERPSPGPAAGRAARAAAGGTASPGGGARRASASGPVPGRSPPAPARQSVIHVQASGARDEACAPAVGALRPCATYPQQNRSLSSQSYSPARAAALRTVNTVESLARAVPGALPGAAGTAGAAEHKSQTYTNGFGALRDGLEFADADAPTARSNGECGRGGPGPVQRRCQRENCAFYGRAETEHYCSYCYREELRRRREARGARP
# Outline: as §1
# [5] = molecular target: T3, UniProt Q9P2H5
# T3 sequence (whole entry): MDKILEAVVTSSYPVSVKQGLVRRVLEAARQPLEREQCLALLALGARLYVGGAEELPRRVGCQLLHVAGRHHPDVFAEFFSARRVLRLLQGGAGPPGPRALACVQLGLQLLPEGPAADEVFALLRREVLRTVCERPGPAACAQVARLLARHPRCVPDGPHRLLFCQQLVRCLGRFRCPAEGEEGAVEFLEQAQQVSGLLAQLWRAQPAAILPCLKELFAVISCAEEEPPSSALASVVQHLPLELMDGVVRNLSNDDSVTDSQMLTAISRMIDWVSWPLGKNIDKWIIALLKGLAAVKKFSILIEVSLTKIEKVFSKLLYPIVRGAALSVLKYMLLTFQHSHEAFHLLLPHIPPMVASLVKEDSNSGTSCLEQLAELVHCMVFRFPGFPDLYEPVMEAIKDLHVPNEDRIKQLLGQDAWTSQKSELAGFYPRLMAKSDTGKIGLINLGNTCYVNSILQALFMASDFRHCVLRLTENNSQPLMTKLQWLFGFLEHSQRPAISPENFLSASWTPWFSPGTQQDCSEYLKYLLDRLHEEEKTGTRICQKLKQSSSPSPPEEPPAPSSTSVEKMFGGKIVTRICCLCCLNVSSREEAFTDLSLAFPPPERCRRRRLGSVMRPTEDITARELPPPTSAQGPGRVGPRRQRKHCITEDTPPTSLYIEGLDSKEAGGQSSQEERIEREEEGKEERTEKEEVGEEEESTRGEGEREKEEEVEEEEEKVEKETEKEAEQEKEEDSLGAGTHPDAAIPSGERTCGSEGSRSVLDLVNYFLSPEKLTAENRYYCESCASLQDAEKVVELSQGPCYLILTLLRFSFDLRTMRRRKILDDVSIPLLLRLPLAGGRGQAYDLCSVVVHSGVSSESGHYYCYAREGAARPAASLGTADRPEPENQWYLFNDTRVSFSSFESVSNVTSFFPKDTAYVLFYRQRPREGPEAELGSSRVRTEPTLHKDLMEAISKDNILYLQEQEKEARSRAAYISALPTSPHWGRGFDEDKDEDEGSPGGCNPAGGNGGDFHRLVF
# Outline: as §1
# [6] = molecular target: T4, UniProt Q9UGI0
# T4 sequence (whole entry): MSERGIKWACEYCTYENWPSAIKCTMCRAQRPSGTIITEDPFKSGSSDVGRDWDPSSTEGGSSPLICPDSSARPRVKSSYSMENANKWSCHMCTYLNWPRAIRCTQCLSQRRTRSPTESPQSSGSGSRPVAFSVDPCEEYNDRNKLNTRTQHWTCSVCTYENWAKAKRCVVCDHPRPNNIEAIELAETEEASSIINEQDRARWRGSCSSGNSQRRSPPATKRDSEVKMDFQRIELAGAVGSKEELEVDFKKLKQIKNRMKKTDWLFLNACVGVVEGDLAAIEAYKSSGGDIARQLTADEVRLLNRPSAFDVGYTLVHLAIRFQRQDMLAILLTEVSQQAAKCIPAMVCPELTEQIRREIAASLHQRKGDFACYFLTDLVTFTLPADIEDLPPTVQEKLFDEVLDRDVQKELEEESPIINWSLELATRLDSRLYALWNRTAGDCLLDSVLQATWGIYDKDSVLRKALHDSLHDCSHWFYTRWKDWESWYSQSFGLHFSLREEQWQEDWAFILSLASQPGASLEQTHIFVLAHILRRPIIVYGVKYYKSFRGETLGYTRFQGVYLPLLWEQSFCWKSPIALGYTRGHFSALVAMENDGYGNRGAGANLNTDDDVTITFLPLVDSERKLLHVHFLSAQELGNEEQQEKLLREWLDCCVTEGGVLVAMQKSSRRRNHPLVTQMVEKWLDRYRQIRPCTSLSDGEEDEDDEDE
# Outline: as §1
# [7] = molecular target: T5, YOD1 (UniProt Q5VVQ6)
# T5 sequence (whole entry): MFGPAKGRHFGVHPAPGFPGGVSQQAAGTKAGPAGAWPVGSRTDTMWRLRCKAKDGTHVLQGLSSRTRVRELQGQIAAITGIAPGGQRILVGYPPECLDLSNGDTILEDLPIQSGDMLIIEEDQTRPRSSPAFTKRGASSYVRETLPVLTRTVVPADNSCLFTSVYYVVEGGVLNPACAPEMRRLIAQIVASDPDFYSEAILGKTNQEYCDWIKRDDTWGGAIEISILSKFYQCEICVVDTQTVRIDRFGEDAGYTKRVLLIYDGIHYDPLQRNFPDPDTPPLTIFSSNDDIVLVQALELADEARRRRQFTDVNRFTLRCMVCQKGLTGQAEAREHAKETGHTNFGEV
# Outline: as §1
Compound,log2 ratio of Biotin-Ahx-Ub-VS probe labelling [1],log2 ratio of Biotin-Ahx-Ub-VS probe labelling [2],log2 ratio of Biotin-Ahx-Ub-VS probe labelling [3],log2 ratio of Biotin-Ahx-Ub-VS probe labelling [4],log2 ratio of Biotin-Ahx-Ub-VS probe labelling [5],log2 ratio of Biotin-Ahx-Ub-VS probe labelling [6],log2 ratio of Biotin-Ahx-Ub-VS probe labelling [7]
O=C(CCl)NCCC1COCCO1 (stereo not given),-0.31,0.182,-0.163,-0.547,-0.0395,-0.194,-0.308
CN1c2ccccc2C(NC(=O)CCl)CS1(=O)=O (stereo not given),-0.0151,-0.0186,-0.275,-2.63 (active),-0.164,-0.46,-0.0718
O=C(CCl)Nc1cccc(NC(=O)c2ccccc2)c1,0.236,0.295,0.263,-0.0536,-0.23,0.0168,0.288
Cc1nc(CN2CCCN(C(=O)CCl)CC2)no1.Cl,0.543,0.151,-0.111,0.0982,-0.193,0.143,0.273
Cl.O=C(CCl)NC1(c2ncccn2)CCC1,-0.0196,0.0134,-0.0112,0.0256,-0.0207,-0.201,0.161
COc1ccccc1C(C)NC(=O)CCl (stereo not given),-0.445,-0.212,-0.15,-0.696,-0.277,-0.788,-0.23
C[C@H]1CN(C(=O)CCl)CCN1C(=O)c1cnn(C)c1.Cl,0.326,0.00812,-0.292,-0.57,-0.408,0.189,0.0183
O=C(CCl)Nc1ccc(Cl)c(F)c1,-0.588,-0.219,-0.339,-0.571,-0.0638,-1.27 (active),-0.313
NC(=O)C1CCCN(C(=O)CCl)C1 (stereo not given),-0.185,-0.0378,0.103,0.0487,-0.0803,-0.698,0.00724
O=C(CN1CCN(C(=O)CCl)CC1)Nc1cccc(F)c1,0.00838,-0.0576,-0.264,-0.292,-0.486,-0.37,0.0312
